According to PubChem BioAssay AID1377 (University of Pittsburgh Molecular Library Screening Center, 2008):
In all, about 220,000 compounds went through this assay and about 830 (0.38%) were called active. This excerpt belongs to a sample that is enriched for actives. Values without a mark were called inactive.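 How the source made its calls: active means activation, scaled between plate controls, above about 75% (limit read from the data); inactive means activation under that limit.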

Assay: rescue of L929 cells from zVAD death – primary screen (AID 1377);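 further: 0% = zVAD with DMSO and 100% = DMSO alone without zVAD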
Conditions: L929 zVAD necroptosis rescue, ATP luminescence, 24 h, at 10 µM, stronger effect = higher value; with zVAD 60 µM unless noted

SMILES | viability rescue
Cc1cccc(C(=O)N2CCC(c3nc4ccccc4s3)CC2)c1 | 12.5%
CC[C@H]1CN2CCc3cc(OC)c(OC)cc3[C@@H]2C[C@@H]1C[C@H]1NCCc2cc(OC)c(OC)cc21 | 79.5% (active)
Cn1c2ccc(F)cc2c2nnc(NN)nc21 | 1.53%
CCn1c(SCCC(C)C)nnc1-c1c[nH]c2ccccc12 | 81.2% [with zVAD 20 µM] (active)
CCn1c(CN2C(=O)CSc3ccccc32)n[nH]c1=S | 0.15%
CCc1cc2c(=O)c(-c3nc4ccccc4n3C)c(CCCC(=O)O)oc2cc1OC(=O)C(C)(C)C | 3.54%
Cc1cc(C)nc(NNC2=CC(=O)CC(C)(C)C2)n1 | 0.66%
Cc1cccc(NC(=O)/C=C/c2ccc3c(c2)OCO3)n1 | 0.85% [with zVAD 20 µM]
Cc1ccc(NC(=S)NC(=O)/C=C/c2ccc(Cl)cc2)cc1 | 0.00667%
CCC1CCCCN1CCCNC(=O)c1cc2c(Cl)nc3ccccc3c2s1 (configuration not stated) | 18%
Cc1ccc(C(=O)Nc2ccccc2C(=O)NC2CCCCC2)cc1S(=O)(=O)N1CCOCC1 | -0.61%
CCC(C)Sc1nnc(-c2c[nH]c3ccccc23)n1CCOC (configuration not stated) | 2.86% [with zVAD 20 µM]
NC(=O)c1ccc(NC(=O)COC(=O)c2ccc([N+](=O)[O-])cc2)cc1 | 1.41%
CCCn1c(SCC(=O)Nc2cccc(C(=O)OCC)c2)nnc1-c1ccoc1C | -0.07% [with zVAD 20 µM]
CCc1ccccc1N1CN(Cc2ccco2)CNC1=S | 0.22%
CCOC(=O)c1cc(Sc2ccccc2N)cc(C(=O)OCC)n1 | 0.51%
COc1cc(NS(=O)(=O)c2ccc(N/C=C(\C=O)c3nc4cc(Cl)ccc4o3)cc2)nc(OC)n1 | 0.63%
CC(C)NC(=O)NC(=O)COC(=O)c1ccc(NC(=O)CC#N)cc1 | 78.9% (active)
COc1cc(OC)c(OC)cc1/C=N/Nc1ncnc2c1[nH]c1ccc(C)cc12 | 78.9% (active)
CC1CC(C)(C)n2c(O)c(N=NC(N)=S)c3cccc1c32 (configuration not stated) | -0.69%
COCCN1C2=C(COC(C)(C)C2)C(=S)NC1c1ccccc1 (configuration not stated) | 0.35%
COc1cc2nc(Cl)nc(NCCO)c2cc1OC | 0.24%
Clc1cc(-c2ccc(/C=N/n3cnnc3)o2)ccc1Br | -0.31%

SMILES | viability rescue
Cc1ccc(NC(=O)c2ccccn2)cc1S(=O)(=O)N1CCOCC1 | 1.5%
Cc1cc(-n2cnc(-c3cn(C)nc3C)n2)no1 | 80.2% (active)
Cn1ccc(NC(=O)Nc2ccc(Cl)cc2)n1 | 75.5% (active)
Cc1cc(C)nc(-n2nc(C)cc2NC(=O)c2ccc(Br)o2)n1 | 82.2% [with zVAD 20 µM] (active)
CCCCC(CCC(=O)Nc1ccc(C(=O)OCC)cc1)C(=O)O (configuration not stated) | 0.34% [with zVAD 20 µM]
COc1cc2c(cc1O)[C@H](Cc1ccc(Oc3cc(C[C@@H]4NCCc5cc(OC)c(O)cc54)ccc3O)cc1)NCC2 | 5.53%
Cc1ccc(NC(=O)NC2CCCCC2)cc1S(=O)(=O)N1CCOCC1 | 75.4% (active)
CC1CCCC(C)N1CCCNC(=O)c1cc2c(=O)n(C)c3ccccc3c2n1C (configuration not stated) | 80.8% [with zVAD 20 µM] (active)
O=C(CC1SCCNC1=O)Nc1ccc(Cl)cc1 (configuration not stated) | 2.38%
O=C(COc1ccc(Cl)cc1)NCCC1=CCCCC1 | 0.15% [with zVAD 20 µM]
COc1ccc(C2CC(c3cccs3)Nc3nnnn32)cc1 (configuration not stated) | 2.51%
CSc1nc2c(c(=O)[nH]1)C(c1cccc(Cl)c1Cl)CC(=O)N2 (configuration not stated) | 0.3%
c1ccc(Nc2nc(N3CCOCC3)c3ccccc3n2)cc1 | -0.17%
CC(=O)Oc1ccc(C(=O)Nc2nccs2)cc1 | 101% [with zVAD 20 µM] (active)
COc1ccccc1N=Cc1c(O)c2ccccc2oc1=O | -0.1%
CCCN=C1NC(=O)C(CC(=O)NCCc2ccc(OC)c(OC)c2)S1 (configuration not stated) | 0.51% [with zVAD 20 µM]
CCCCn1c(=O)c(CCC(=O)OCC(=O)Nc2ccc(C)c(Cl)c2)nc2ccccc21 | 0.2% [with zVAD 20 µM]
C/C(Cc1ccccc1)=N\NC(=O)CNC(=O)c1ccc2c(c1)OCCO2 | 0.03%
CCOc1cccc2c1OC1(CCCCC1)N1N=C(c3cccnc3)CC21 (configuration not stated) | 1.15%
CCOC(=O)C1(Cc2ccc(Cl)cc2)CCN(C(=O)C2=NNC(=O)CC2)CC1 | -0.11%
Cc1cc(C(=O)N2CCC(C(=O)O)CC2)c(C(F)(F)F)o1 | -0.1%
CN=c1scc(-c2cc(OC)ccc2OC)n1/N=C/c1c(C)[nH]c2ccccc12 | 3.26% [with zVAD 20 µM]
Cc1ccc(NC(=O)C/C(N)=N/O)cc1Cl | 1.11%

SMILES | viability rescue
O=C(c1ccc(F)cc1)C1CCN(Cc2cn[nH]c2-c2ccccc2)CC1 | 0.29%
O=C(O)c1ccccc1-c1ccccc1C(=O)Nc1nccs1 | 1.12%
Fc1ccc2c(c1)C(c1cccnc1)=NNC(c1cccs1)=N2 | 0.66%
C/C(=C/C(=O)N1CCN(C)CC1)C(=O)O | 0.98%
O=C1NC(c2ccccc2)=NC1(Nc1ccccn1)C(F)(F)F (configuration not stated) | 1.82%
CC1CCCCC1NC(=O)CO/N=C/c1ccc(OC(F)F)cc1 (configuration not stated) | 0.48%
Cc1nc(-c2ccccc2)sc1C(=O)/C=C/c1ccccc1 | 0.15% [with zVAD 20 µM]
Cc1nn(C)c(Oc2ccccc2)c1CCNS(=O)(=O)c1ccc(F)cc1 | 0.02% [with zVAD 20 µM]
Cc1oc(C(N)=O)cc1COc1ccc(C(N)=O)cc1 | 1.12%
CCCOC(=O)c1c(NC(=O)c2cnn3c2NC(c2ccccc2)CC3C(F)(F)F)sc2c1CCCC2 (configuration not stated) | 7.75% [with zVAD 20 µM]
O=C(Nc1nnc(C2CC2)s1)C1=NN(C2CCS(=O)(=O)C2)C(=O)CC1 (configuration not stated) | 1.75%
CCOc1cc2[nH]c(=O)n(Cc3ccc(C(=O)NCCCN4CCCC4=O)cc3)c(=O)c2cc1OCC | 0.03%
COc1ccc(/C=N/NS(=O)(=O)c2ccc(NC(C)=O)cc2)cc1 | 0.07%
COc1ccc(-n2cnc3cc(C(=O)NC4CCCC4)ccc32)cc1 | 76.5% (active)
O=C(/C=C/c1ccccc1[N+](=O)[O-])OC1CCCCC1=O (configuration not stated) | -0.52%
COCCN(C(=O)c1ccccc1F)c1c(N)n(Cc2ccccc2)c(=O)[nH]c1=O | 1.78%
COc1ccc(Nc2nc(-c3ccccc3)cs2)cc1 | 0.79%
COc1ccc(N2C(=O)C3C(C2=O)C(C(=O)c2ccccc2)N2CCCC32)cc1 (configuration not stated) | -0.53%
Cc1[nH]c2ccccc2c1SCC(=O)Nc1nccs1 | 1%
COCCCNC(=O)c1ccc2c(c1)ncn2-c1ccccc1OC | 13.6%
CCCCN1C(=O)CC(N2CCOCC2)C1=O (configuration not stated) | -0.32%
CC1CCCCC1NC(=O)/C(C#N)=C/C=C/c1ccccc1[N+](=O)[O-] (configuration not stated) | 77% (active)
Cc1cc(C)cc(NS(=O)(=O)c2ccc(F)cc2)c1 | 0.04%

SMILES | viability rescue
CCOC(=O)c1cn[nH]c1NC(=S)Nc1ccccc1 | 2.47%
COc1ccc(Nc2ncc(F)c(N3CCOCC3)n2)cc1 | 75.1% (active)
O=C(Nc1ccc(Cl)cn1)c1cnn2cccnc12 | -0.65%
NS(=O)(=O)c1cccnc1Nc1cccc(Cl)c1 | -0.92%
O=C(CSc1ccc([N+](=O)[O-])cn1)Nc1ccc(N2CCOCC2)c(Cl)c1 | 80.2% (active)
CC1=NNC(=O)C1CC(=O)N/N=C/c1ccncc1 (configuration not stated) | -0.36%
O=C(CSc1ccc([N+](=O)[O-])cn1)Nc1ccc(N2CCOCC2)cc1 | 16.6%
CCN1CCCC1CNC(=O)c1cc2c(=O)n(C)c3ccccc3c2n1C (configuration not stated) | 22.7% [with zVAD 20 µM]
Cc1ccc(Nc2ccccc2N)cc1 | 75.5% (active)
O=C(NC(=S)Nc1ccc2oc(=O)ccc2c1)c1ccc(-c2cccc(Cl)c2Cl)o1 | 0.38%
COc1ccc2nc(NC(=O)NC3CCCCC3)sc2c1 | 85.7% (active)
COc1ccc(/C(N)=N/OC(=O)Cc2ccccc2)cc1 | 0.52%
Cc1ccc(NC(=O)NC(=O)N(C2CCCCC2)S(=O)(=O)c2ccccc2)cc1 | 2.56%
Cc1ccc(CNC(=O)c2cccnc2Cl)cc1 | 0.12%
COc1cc2c(C(=O)N3CCN(C)CC3)c(CSc3ccccc3)n(C)c2cc1Br | -0.59%
CC(NC(=O)Nc1ccc2c(c1)OCO2)c1ccncc1 (configuration not stated) | 1.29%
CNC(=S)N/N=C/c1cn(Cc2ccc(C)cc2)c2ccccc12 | 0.34%
CC(C)n1cnc2c(Nc3cccc(Cl)c3)nc(N(CCO)CCCO)nc21 | 20.9%
O=C(/C=C/c1ccccc1[N+](=O)[O-])NCC1CCCO1 (configuration not stated) | 1.4%
COCCNC(=O)c1ccccc1NS(=O)(=O)c1ccc(C)c([N+](=O)[O-])c1 | 0.95%
O=C(COC(=O)/C=C/c1nc2ccccc2s1)Nc1ccccc1Oc1ccccc1 | 0.66%
COc1cc(Cl)c(C)cc1NC(=O)COC(=O)c1cc(SC)ccc1Cl | -0.03% [with zVAD 20 µM]
O=S(=O)(NC1CC1)c1ccc2c3c(cccc13)CC2 | 2.42%
